Data taken from PubChem BioAssay (NCI).
The panel holds about 83,000 compounds, 20% with a hit somewhere; the sample as a whole holds those more often.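 Method: cells in 96-well plates; compound added at one concentration; 48 h incubation; percent growth measured; values under 10 scored active.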 The source made the active and inactive calls.

Legend:
Test in all cases: NCI-60 one-dose screen, 48 h (100 = growth as untreated, 0 = no growth, -100 = all killed)
Settings in all cases: 10 µM
SR leukemia = system: SR leukemia
RPMI-8226 leukemia = system: RPMI-8226 leukemia
OVCAR-8 ovarian = system: OVCAR-8 ovarian
OVCAR-5 ovarian = system: OVCAR-5 ovarian
OVCAR-4 ovarian = system: OVCAR-4 ovarian
SK-OV-3 ovarian = system: SK-OV-3 ovarian
IGROV1 ovarian = system: IGROV1 ovarian
HS 578T breast = system: HS 578T breast
NCI/ADR-RES ovarian = system: NCI/ADR-RES ovarian
OVCAR-3 ovarian = system: OVCAR-3 ovarian

Measured: growth

Cc1ccc(-c2cc(C(=O)Nc3ccc(S(=O)(=O)N4CCCCC4)cc3)[nH]n2)c(O)c1
inactive: SR leukemia 14.9% | RPMI-8226 leukemia 43.3% | OVCAR-8 ovarian 58.7% | OVCAR-5 ovarian 73.8% | OVCAR-4 ovarian 38.5% | SK-OV-3 ovarian 94.1% | IGROV1 ovarian 68.8% | HS 578T breast 79.4% | NCI/ADR-RES ovarian 59.9%

CCOC(=O)c1cc(-c2ccccc2)nc(N)n1
inactive: SR leukemia 106% | RPMI-8226 leukemia 99.6% | OVCAR-8 ovarian 103% | OVCAR-5 ovarian 98.2% | OVCAR-4 ovarian 107% | SK-OV-3 ovarian 103% | IGROV1 ovarian 103% | OVCAR-3 ovarian 109% | HS 578T breast 92.5% | NCI/ADR-RES ovarian 100%

CCN(CC)CCOC(=O)c1ccc(NC(=O)Nc2cccc(Cl)c2)cc1
inactive: SR leukemia 96.5% | RPMI-8226 leukemia 103% | OVCAR-8 ovarian 97.6% | OVCAR-5 ovarian 105% | OVCAR-4 ovarian 107% | SK-OV-3 ovarian 102% | IGROV1 ovarian 105% | HS 578T breast 100% | NCI/ADR-RES ovarian 97.5%

C[n+]1c(/C=C/c2c[nH]c3ccccc23)ccc2ccccc21
inactive: SR leukemia 18.2% | RPMI-8226 leukemia 40.7% | OVCAR-8 ovarian 39.7% | OVCAR-5 ovarian 75.6% | OVCAR-4 ovarian 54.8% | SK-OV-3 ovarian 64.6% | IGROV1 ovarian 72.4% | HS 578T breast 103% | NCI/ADR-RES ovarian 100%

CC(=O)c1c(O)cc2c3c1OC(C)(C)C1CCC(C)(CC31)O2 (stereo unspecified)
inactive: SR leukemia 86.7% | RPMI-8226 leukemia 54.4% | OVCAR-8 ovarian 86.3% | OVCAR-5 ovarian 97.7% | OVCAR-4 ovarian 89.6% | SK-OV-3 ovarian 97.6% | IGROV1 ovarian 96.2% | HS 578T breast 115% | NCI/ADR-RES ovarian 89.6%

CCOC(=O)C(=O)Cc1cccnn1
inactive: SR leukemia 101% | RPMI-8226 leukemia 102% | OVCAR-8 ovarian 103% | OVCAR-5 ovarian 103% | OVCAR-4 ovarian 102% | SK-OV-3 ovarian 106% | IGROV1 ovarian 109% | HS 578T breast 133% | NCI/ADR-RES ovarian 104%

C=CCc1cc(Nc2c3ccc(Cl)cc3nc3ccc(OC)cc23)cc(CN(CC)CC)c1O
inactive: OVCAR-5 ovarian 47.5% | IGROV1 ovarian 25.5% | NCI/ADR-RES ovarian 43.9%
active: SR leukemia -20.4% | RPMI-8226 leukemia -25.7% | OVCAR-8 ovarian 8.73% | OVCAR-4 ovarian 9.26% | SK-OV-3 ovarian 1.21% | OVCAR-3 ovarian 6.47%

Cc1cc(OI)c(C(C)C)cc1-c1cc(C(C)C)c(OI)cc1C
inactive: SR leukemia 84.8% | RPMI-8226 leukemia 103% | OVCAR-8 ovarian 104% | OVCAR-5 ovarian 94.4% | OVCAR-4 ovarian 109% | SK-OV-3 ovarian 92.4% | IGROV1 ovarian 98% | OVCAR-3 ovarian 108% | HS 578T breast 109% | NCI/ADR-RES ovarian 102%

COc1ccc2nc(-c3ccccc3)cc(C(C)=O)c2c1
inactive: SR leukemia 81.6% | RPMI-8226 leukemia 94.5% | OVCAR-8 ovarian 97.3% | OVCAR-5 ovarian 92.4% | OVCAR-4 ovarian 103% | SK-OV-3 ovarian 107% | IGROV1 ovarian 86.2% | HS 578T breast 94.3% | NCI/ADR-RES ovarian 90.1%

C#C[C@]1(O)CC[C@H]2[C@@H]3CC[C@H]4CC(F)(F)CC[C@]4(C)[C@H]3CC[C@@]21C
inactive: RPMI-8226 leukemia 80.1% | OVCAR-8 ovarian 84.6% | OVCAR-5 ovarian 88.5% | OVCAR-4 ovarian 94.2% | SK-OV-3 ovarian 60.8% | IGROV1 ovarian 94.2% | OVCAR-3 ovarian 93.9% | HS 578T breast 77.6% | NCI/ADR-RES ovarian 92.2%
active: SR leukemia 8.15%

COc1ccc(-c2n/c(=C\c3c(O)[nH]c4ccccc34)cc3c2=Nc2ccccc2-3)cc1
active: SR leukemia 6.48% | OVCAR-4 ovarian 5.98% | NCI/ADR-RES ovarian 5.95%
inactive: RPMI-8226 leukemia 24.7% | OVCAR-8 ovarian 20.1% | OVCAR-5 ovarian 89.1% | SK-OV-3 ovarian 93.5% | IGROV1 ovarian 85.6% | HS 578T breast 80.7%

O=C(NNc1nc(N2CCCC2)nc(N2CCCC2)n1)c1ccccc1
inactive: SR leukemia 70.8% | RPMI-8226 leukemia 106% | OVCAR-8 ovarian 104% | OVCAR-5 ovarian 100% | OVCAR-4 ovarian 106% | SK-OV-3 ovarian 121% | IGROV1 ovarian 103% | OVCAR-3 ovarian 108% | HS 578T breast 104% | NCI/ADR-RES ovarian 102%

CC(=O)CS(C)(=O)=O
inactive: SR leukemia 94.8% | RPMI-8226 leukemia 105% | OVCAR-8 ovarian 105% | OVCAR-5 ovarian 102% | OVCAR-4 ovarian 112% | SK-OV-3 ovarian 104% | IGROV1 ovarian 108% | OVCAR-3 ovarian 111% | HS 578T breast 107% | NCI/ADR-RES ovarian 109%

CC(C)c1ncc(CO)n1Cc1c(Cl)cccc1Cl
inactive: SR leukemia 97.4% | RPMI-8226 leukemia 97.6% | OVCAR-8 ovarian 105% | OVCAR-5 ovarian 106% | OVCAR-4 ovarian 116% | SK-OV-3 ovarian 99.5% | IGROV1 ovarian 100% | OVCAR-3 ovarian 105% | HS 578T breast 104% | NCI/ADR-RES ovarian 110%

O=NN(CCCl)C(=O)Nc1ccc(NC(=O)N(CCCl)N=O)cc1
inactive: RPMI-8226 leukemia 100% | OVCAR-8 ovarian 93% | OVCAR-5 ovarian 95.2% | OVCAR-4 ovarian 93.7% | SK-OV-3 ovarian 105% | IGROV1 ovarian 85.9% | OVCAR-3 ovarian 111% | HS 578T breast 104% | NCI/ADR-RES ovarian 98.7%
active: SR leukemia 2.28%

CCOc1nc(-c2ccccc2)cc2c(O)c(C(=O)NC(C)C)[nH]c(=O)c12
inactive: SR leukemia 94% | RPMI-8226 leukemia 40.1% | OVCAR-8 ovarian 103% | OVCAR-5 ovarian 114% | OVCAR-4 ovarian 118% | SK-OV-3 ovarian 98.6% | IGROV1 ovarian 65.4% | HS 578T breast 82.5% | NCI/ADR-RES ovarian 96.8%

FC(F)(F)c1ccc(-c2cnc(Br)nc2NC2CCCCCC2)cc1
inactive: SR leukemia 51% | OVCAR-8 ovarian 24.1% | OVCAR-5 ovarian 63.2% | OVCAR-4 ovarian 22.6% | SK-OV-3 ovarian 71.6% | IGROV1 ovarian 36.1% | OVCAR-3 ovarian 10.8% | HS 578T breast 53.4% | NCI/ADR-RES ovarian 77.9%
active: RPMI-8226 leukemia -4.63%

COCc1cc2c(cc1Br)OCO2
inactive: SR leukemia 106% | RPMI-8226 leukemia 95.1% | OVCAR-8 ovarian 98.8% | OVCAR-5 ovarian 92.5% | OVCAR-4 ovarian 111% | OVCAR-3 ovarian 111% | HS 578T breast 101% | NCI/ADR-RES ovarian 88.7%

CCn1nc(-c2ccccn2)c2cccnc2c1=S
inactive: SR leukemia 61.6% | RPMI-8226 leukemia 55.2% | OVCAR-8 ovarian 79.5% | OVCAR-5 ovarian 97% | OVCAR-4 ovarian 26.5% | OVCAR-3 ovarian 15.4% | HS 578T breast 96.6% | NCI/ADR-RES ovarian 91.5%

O=C(Nc1cccc(C(F)(F)F)c1)C(Cl)Cl
inactive: SR leukemia 94.3% | RPMI-8226 leukemia 98.5% | OVCAR-8 ovarian 98.7% | OVCAR-5 ovarian 105% | OVCAR-4 ovarian 110% | IGROV1 ovarian 92.5% | HS 578T breast 107% | NCI/ADR-RES ovarian 104%

CCOC(=O)c1c(C(F)(F)F)n([O-])c2ccc(OC)cc2[n+]1=O
inactive: OVCAR-8 ovarian 23.8% | OVCAR-5 ovarian 60.8% | OVCAR-4 ovarian 30.5% | IGROV1 ovarian 24.2% | HS 578T breast 41.1% | NCI/ADR-RES ovarian 31.3%
active: SR leukemia -13.3% | RPMI-8226 leukemia -34.8%

NS(=O)(=O)c1ccc(N2N=C(c3ccc(-c4ccccc4)cc3)CC2c2ccc(Cl)cc2)cc1 (stereo unspecified)
inactive: SR leukemia 73.5% | RPMI-8226 leukemia 63.4% | OVCAR-8 ovarian 78% | OVCAR-5 ovarian 95% | OVCAR-4 ovarian 76.1% | IGROV1 ovarian 88.1% | OVCAR-3 ovarian 94.3% | HS 578T breast 88.6% | NCI/ADR-RES ovarian 84.5%

S=C(Cc1ccc(-c2ccccc2)cc1)N1CCOCC1
inactive: SR leukemia 101% | RPMI-8226 leukemia 96.5% | OVCAR-8 ovarian 102% | OVCAR-4 ovarian 101% | SK-OV-3 ovarian 102% | IGROV1 ovarian 113% | OVCAR-3 ovarian 104% | HS 578T breast 97.8% | NCI/ADR-RES ovarian 103%

CNC(=O)c1cc(Oc2ccc(NC(=O)Nc3ccc(Cl)c(OC(C)C)c3)c(F)c2)ccn1
inactive: SR leukemia 40.8% | RPMI-8226 leukemia 26.8% | OVCAR-8 ovarian 53.9% | OVCAR-5 ovarian 85.3% | OVCAR-4 ovarian 24.1% | IGROV1 ovarian 60.8% | OVCAR-3 ovarian 58.3% | HS 578T breast 64.6% | NCI/ADR-RES ovarian 56%

CCCCCN(CCCCC)C(C)C(O)c1ccc2cc(Cl)c3ccccc3c2c1 (stereo unspecified)
inactive: SR leukemia 84.7% | RPMI-8226 leukemia 84.1% | OVCAR-8 ovarian 99.9% | OVCAR-4 ovarian 105% | SK-OV-3 ovarian 88.8% | IGROV1 ovarian 98.3% | OVCAR-3 ovarian 97.4% | HS 578T breast 89.4% | NCI/ADR-RES ovarian 98.9%

CC1(C)CCc2cc(-c3ccn(S(=O)(=O)c4ccc(Cl)cc4)n3)ccc2O1
inactive: SR leukemia 45.5% | RPMI-8226 leukemia 52.1% | OVCAR-8 ovarian 86.6% | OVCAR-5 ovarian 101% | SK-OV-3 ovarian 91.3% | OVCAR-3 ovarian 84% | HS 578T breast 99.5% | NCI/ADR-RES ovarian 69.3%

O=C(/C=C/c1nnc2n(Cc3ccccc3)c(=O)c3c4c(sc3n12)CCCC4)c1ccccc1
inactive: OVCAR-8 ovarian 19.3% | OVCAR-5 ovarian 115% | OVCAR-4 ovarian 112% | OVCAR-3 ovarian 68.4% | HS 578T breast 110% | NCI/ADR-RES ovarian 85.8%
active: SR leukemia -5.47% | RPMI-8226 leukemia 1.69%

COC(=O)c1c(C)nc(Nc2nc3ccccc3s2)nc1-c1ccc(Cl)cc1Cl
inactive: SR leukemia 99.4% | RPMI-8226 leukemia 96.2% | OVCAR-8 ovarian 103% | OVCAR-5 ovarian 113% | OVCAR-4 ovarian 91.6% | IGROV1 ovarian 124% | HS 578T breast 108% | NCI/ADR-RES ovarian 104%

COc1cc(CSc2nc3ccc(Cl)cc3c(=O)n2Cc2ccccc2)cc(OC)c1OC
inactive: SR leukemia 23.1% | OVCAR-8 ovarian 53% | OVCAR-5 ovarian 46.7% | OVCAR-4 ovarian 52% | SK-OV-3 ovarian 24.4% | IGROV1 ovarian 35.3% | HS 578T breast 30.5% | NCI/ADR-RES ovarian 14%
active: OVCAR-3 ovarian -0.909%

CN(C)CCCN1c2ccccc2Sc2ccc(C(F)(F)F)cc21
active: SR leukemia -42.3% | OVCAR-3 ovarian 8.18%
inactive: RPMI-8226 leukemia 22.5% | OVCAR-8 ovarian 44.4% | OVCAR-4 ovarian 44.4% | SK-OV-3 ovarian 20.2% | IGROV1 ovarian 17% | HS 578T breast 27% | NCI/ADR-RES ovarian 10.4%
